This note sets out measurements from PubChem BioAssay AID2685 (National Center for Advancing Translational Sciences (NCATS), 2010).

The campaign covered roughly 320,000 compounds. About 2,100 (0.66%) were called active. Not shown: some 53% with an inconclusive outcome. The call rests on the fitted dose curve; in most records, active means well fitted inhibition curve with a large enough effect in the signal ratio, with a control signal flat (not every such curve was filed as active); inconclusive means small, poorly fitted or top-dose-only effect, or effect the other way, or a change in a side signal; inactive means flat fitted curve, though single readings scatter; the % refers to the signal ratio. For the sample, actives were picked, then their nearest neighbours and some compounds at random.
Potency means the concentration at half of the fitted maximal effect.

The assay is described as follows: qHTS Assay for Lipid Storage Modulators in Drosophila S3 Cells.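 On cell number change: cells counted by Cell Tracker Red CMTPX staining in the red channel.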 As to conditions: BODIPY lipid droplet fluorescence, 18-24 h, cells fed with added oleic acid; cell number change: measured here: cell count max response; series mostly up to 46.1 µM. The essentials:
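Drosophila S3 cells got compounds at several concentrations plus oleic acid (400 uM solution). Laser-scanning cytometry with 488 nm excitation read lipid droplets at 500-530 nm and cells at 575-640 nm. Percent activity was relative to 20 uM Triacsin C.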
On to `CCc1ccc2oc(=O)cc(CN3CCN(Cc4ccccc4)CC3)c2c1`, for which the Potency result is “inactive” and the cell number change worked out at 4.49%.

With `O=C(Nc1ccc(F)cc1)C1CCCN(S(=O)(=O)c2ccc3[nH]c(=O)ccc3c2)C1` (stereo unspecified), the Potency entry was “inactive” and the cell number change amounted to 23.9%.

In the case of `CC(=O)c1cn(CC(=O)NCC2CCCO2)c2ccccc12` (stereo unspecified), the Potency result is “inactive” and the cell number change is 3.78%.

Take `NS(=O)(=O)c1ccc(CCNC(=O)c2ccc3c(c2)OCO3)cc1`: the Potency is 23.1 µM (active) and the cell number change is 21.4%.

In the case of `c1ccc(CN2CCC(N3CCC(N4CCCCCC4)CC3)CC2)cc1`, the Potency was 0.82 µM (active) and the cell number change worked out at -20.6%.

In the case of `COC(=O)c1ccc(CSc2nc3ccccc3c(=O)n2N)cc1`, the Potency result was “inactive” and the cell number change was -1.8%.

As to `COc1ccc(C(=O)Nc2ccc(Cl)cc2C(=O)N2CCOCC2)cc1`, the Potency entry was “inactive” and the cell number change amounted to 17.2%.

Turning to `CC(NC(=O)CN(c1ccc(F)cc1)S(C)(=O)=O)c1ccccc1` (stereo unspecified), the Potency is 4.11 µM (active) and the cell number change was -10.2%.

Regarding `Cc1ccc(/C=C2/SC(=S)N(C3CCCCC3)C2=O)o1`, the Potency result was “inactive” and the cell number change was 14.1%.

In the case of `O=C(c1ccc(OC2CCN(CCc3ccccc3)CC2)cc1)N1CCCC(CO)C1` (stereo unspecified), the Potency result is “inactive” and the cell number change is 4.02%.

Turning to `O=C(CCC(=O)OC(C(=O)c1ccccc1)c1ccccc1)Nc1ccccc1` (stereo unspecified), the Potency is 0.731 µM (active) and the cell number change is -23.6%.

For `CCC(C(=O)Nc1ccc2c(c1)OCCO2)n1c(=O)[nH]c2ccccc2c1=O` (stereo unspecified), the Potency entry is “inactive” and the cell number change is -11.6%.

Consider `Cc1sc2ncnc(SCC(=O)Nc3ccc(CN4CCCC4)cc3)c2c1C`, for which the Potency result is “inactive” and the cell number change was 13.1%.

Turning to `CCCS(=O)(=O)N1CCCC(C(=O)NCCc2ccccc2)C1` (stereo unspecified), the Potency result was “inactive” and the cell number change turned out to be 1.16%.

As for `Cc1cc(C)cc(Oc2ccc(C(F)(F)F)cc2C#N)c1`, the Potency entry is “inactive”.

Take `O=C(CCC(=O)Nc1ccccc1Cl)NNC(=O)c1ccco1`: the Potency entry is “inactive” and the cell number change is 11.4%.

As for `Cc1cc(C)c2c(N)c(C(=O)NC3CC3)sc2n1`, the Potency entry is “inactive” and the cell number change was found to be 14.6%.

On to `CN1C(=O)C(=C2CCCCCC2)SC1=S`, for which the Potency entry was “inactive” and the cell number change amounted to -2.61%.

On to `CS(=O)(=O)Oc1ccc(/C=C2\C(=N)N3N=C(CC(=O)N4CCOCC4)SC3=NC2=O)cc1Cl`, for which the Potency result is “inactive” and the cell number change was 6.05%.

Regarding `Cc1cc(-c2nn(C)c(=O)c3ccccc23)ccc1CNC(=O)NC1CCCCC1`, the Potency result is “inactive” and the cell number change was 19.3%.

Consider `O=C(Nc1cccc(F)c1)c1c(F)c(F)c(F)c(F)c1F`, for which the Potency result is “inactive”.

In the case of `Cc1ccsc1/C=N/N=C/c1sccc1C`, the Potency is 18.4 µM (active) and the cell number change is -16.1%.

Take `CCN(CC)c1ccc(/C=N/NC(=O)C(O)(c2ccccc2)c2ccccc2)o1`: the Potency was 20.6 µM (active) and the cell number change was -15.7%.

`O=C(/C=C/c1cccc([N+](=O)[O-])c1)N1CCN(C(=O)c2ccco2)CC1`: the Potency result was “inactive” and the cell number change was 23.6%.
